Source: the supplement of paper PMC4466140

Tests used:
Test in all cases: SPOT peptide array binding signal intensity (averaged, normalized) (arbitrary units (background-subtracted, floor 0; scale differs between SH3 domains)); higher = stronger binding of the SH3 domain to the peptide
AgAbp1 = target: AgAbp1
Summary of the method: (§1)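 Spot intensities were captured after detection with anti-GST antibody, an HRP-linked anti-mouse secondary and luminol, and quantified with Genespotter. The probes were GST-fused SH3 domains from four yeast species, produced in E. coli BL21(DE3), purified on glutathione Sepharose and incubated at 10 μg/ml overnight at 4°C on cellulose-bound synthetic 15-mer peptides with cysteines replaced by serines. Binding signal is the normalized, background-subtracted spot intensity averaged over replicates, and its arbitrary units differ between domains.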

AgBbc1 = target: AgBbc1
Summary of the method: as §1

AgBem1-D1 = target: AgBem1-D1
Summary of the method: as §1

AgBzz1-D1 = target: AgBzz1-D1
Summary of the method: as §1

AgBzz1-D2 = target: AgBzz1-D2
Summary of the method: as §1

AgCyk3 = target: AgCyk3
Summary of the method: as §1

AgFus1 = target: AgFus1
Summary of the method: as §1

AgHof1 = target: AgHof1
Summary of the method: as §1

AgHse1 = target: AgHse1
Summary of the method: as §1

AgLsb1 = target: AgLsb1
Summary of the method: as §1

AgLsb4 = target: AgLsb4
Summary of the method: as §1

AgMyo5 = target: AgMyo5
Summary of the method: as §1

AgNbp2 = target: AgNbp2
Summary of the method: as §1

AgRvs167 = target: AgRvs167
Summary of the method: as §1

AgSho1 = target: AgSho1
Summary of the method: as §1

AgSla1-D1-D2 = target: AgSla1-D1-D2
Summary of the method: as §1

AgSla1-D3 = target: AgSla1-D3
Summary of the method: as §1

CaAbp1-D1 = target: CaAbp1-D1
Summary of the method: as §1

CaAbp1-D2 = target: CaAbp1-D2
Summary of the method: as §1

CaBbc1 = target: CaBbc1
Summary of the method: as §1

CaBem1-D1 = target: CaBem1-D1
Summary of the method: as §1

CaBzz1-D1 = target: CaBzz1-D1
Summary of the method: as §1

CaBzz1-D2 = target: CaBzz1-D2
Summary of the method: as §1

CaCyk3 = target: CaCyk3
Summary of the method: as §1

CaFus1 = target: CaFus1
Summary of the method: as §1

CaHof1 = target: CaHof1
Summary of the method: as §1

CaHse1 = target: CaHse1
Summary of the method: as §1

CaLsb1 = target: CaLsb1
Summary of the method: as §1

CaLsb4 = target: CaLsb4
Summary of the method: as §1

CaMyo5 = target: CaMyo5
Summary of the method: as §1

CaNbp2 = target: CaNbp2
Summary of the method: as §1

CaRvs167 = target: CaRvs167
Summary of the method: as §1

CaRvs167-3 = target: CaRvs167-3
Summary of the method: as §1

CaSho1 = target: CaSho1
Summary of the method: as §1

CaSla1-D1-D2 = target: CaSla1-D1-D2
Summary of the method: as §1

CaSla1-D3 = target: CaSla1-D3
Summary of the method: as §1

ScAbp1 = target: ScAbp1
Summary of the method: as §1

ScBbc1 = target: ScBbc1
Summary of the method: as §1

ScBem1-D1 = target: ScBem1-D1
Summary of the method: as §1

ScBzz1-D1 = target: ScBzz1-D1
Summary of the method: as §1

ScBzz1-D2 = target: ScBzz1-D2
Summary of the method: as §1

ScCyk3 = target: ScCyk3
Summary of the method: as §1

ScFus1 = target: ScFus1
Summary of the method: as §1

ScHof1 = target: ScHof1
Summary of the method: as §1

ScHse1 = target: ScHse1
Summary of the method: as §1

ScLsb1 = target: ScLsb1
Summary of the method: as §1

ScLsb2 = target: ScLsb2
Summary of the method: as §1

ScLsb3 = target: ScLsb3
Summary of the method: as §1

ScLsb4 = target: ScLsb4
Summary of the method: as §1

ScMyo3 = target: ScMyo3
Summary of the method: as §1

ScMyo5 = target: ScMyo5
Summary of the method: as §1

ScNbp2 = target: ScNbp2
Summary of the method: as §1

ScPex13 = target: ScPex13
Summary of the method: as §1

ScRvs167 = target: ScRvs167
Summary of the method: as §1

ScSho1 = target: ScSho1
Summary of the method: as §1

ScSla1-D1-D2 = target: ScSla1-D1-D2
Summary of the method: as §1

ScSla1-D3 = target: ScSla1-D3
Summary of the method: as §1

SpAbp1-D1 = target: SpAbp1-D1
Summary of the method: as §1

SpBbc1 = target: SpBbc1
Summary of the method: as §1

SpBzz1-D1 = target: SpBzz1-D1
Summary of the method: as §1

SpBzz1-D2 = target: SpBzz1-D2
Summary of the method: as §1

SpCyk3 = target: SpCyk3
Summary of the method: as §1

SpHof1 = target: SpHof1
Summary of the method: as §1

SpHof1-2 = target: SpHof1-2
Summary of the method: as §1

SpHof1-3 = target: SpHof1-3
Summary of the method: as §1

SpHse1 = target: SpHse1
Summary of the method: as §1

SpLsb1 = target: SpLsb1
Summary of the method: as §1

SpLsb4 = target: SpLsb4
Summary of the method: as §1

SpMyo1 = target: SpMyo1
Summary of the method: as §1

SpNbp2 = target: SpNbp2
Summary of the method: as §1

SpPex13 = target: SpPex13
Summary of the method: as §1

SpRvs167 = target: SpRvs167
Summary of the method: as §1

SpSla1-D1-D2 = target: SpSla1-D1-D2
Summary of the method: as §1

SpSla1-D3 = target: SpSla1-D3
Summary of the method: as §1

QQEQNTPPLPPKPKS
SPOT peptide array binding signal intensity (AgAbp1): 10.5 | SPOT peptide array binding signal intensity (AgBbc1): ≤ 0 | SPOT peptide array binding signal intensity (AgBem1-D1): ≤ 0 | SPOT peptide array binding signal intensity (AgBzz1-D1): 194 | SPOT peptide array binding signal intensity (AgBzz1-D2): 5.5 | SPOT peptide array binding signal intensity (AgCyk3): ≤ 0 | SPOT peptide array binding signal intensity (AgFus1): ≤ 0 | SPOT peptide array binding signal intensity (AgHof1): 760 | SPOT peptide array binding signal intensity (AgHse1): ≤ 0 | SPOT peptide array binding signal intensity (AgLsb1): ≤ 0 | SPOT peptide array binding signal intensity (AgLsb4): 151 | SPOT peptide array binding signal intensity (AgMyo5): ≤ 0 | SPOT peptide array binding signal intensity (AgNbp2): ≤ 0 | SPOT peptide array binding signal intensity (AgRvs167): ≤ 0 | SPOT peptide array binding signal intensity (AgSho1): 16.5 | SPOT peptide array binding signal intensity (AgSla1-D1-D2): 2 | SPOT peptide array binding signal intensity (AgSla1-D3): 3.75 | SPOT peptide array binding signal intensity (CaAbp1-D1): 53 | SPOT peptide array binding signal intensity (CaAbp1-D2): 33.5 | SPOT peptide array binding signal intensity (CaBbc1): 9 | SPOT peptide array binding signal intensity (CaBem1-D1): ≤ 0 | SPOT peptide array binding signal intensity (CaBzz1-D1): 166 | SPOT peptide array binding signal intensity (CaBzz1-D2): 34.8 | SPOT peptide array binding signal intensity (CaCyk3): ≤ 0 | SPOT peptide array binding signal intensity (CaFus1): 9 | SPOT peptide array binding signal intensity (CaHof1): 0.25 | SPOT peptide array binding signal intensity (CaHse1): 404 | SPOT peptide array binding signal intensity (CaLsb1): 0.5 | SPOT peptide array binding signal intensity (CaLsb4): 1300 | SPOT peptide array binding signal intensity (CaMyo5): ≤ 0 | SPOT peptide array binding signal intensity (CaNbp2): ≤ 0 | SPOT peptide array binding signal intensity (CaRvs167): ≤ 0 | SPOT peptide array binding signal intensity (CaRvs167-3): ≤ 0 | SPOT peptide array binding signal intensity (CaSho1): 13.5 | SPOT peptide array binding signal intensity (CaSla1-D1-D2): ≤ 0 | SPOT peptide array binding signal intensity (CaSla1-D3): ≤ 0 | SPOT peptide array binding signal intensity (ScAbp1): 5 | SPOT peptide array binding signal intensity (ScBbc1): 2.5 | SPOT peptide array binding signal intensity (ScBem1-D1): ≤ 0 | SPOT peptide array binding signal intensity (ScBzz1-D1): 7 | SPOT peptide array binding signal intensity (ScBzz1-D2): 3 | SPOT peptide array binding signal intensity (ScCyk3): 1 | SPOT peptide array binding signal intensity (ScFus1): ≤ 0 | SPOT peptide array binding signal intensity (ScHof1): 109 | SPOT peptide array binding signal intensity (ScHse1): ≤ 0 | SPOT peptide array binding signal intensity (ScLsb1): 223 | SPOT peptide array binding signal intensity (ScLsb2): ≤ 0 | SPOT peptide array binding signal intensity (ScLsb3): 3310 | SPOT peptide array binding signal intensity (ScLsb4): 67 | SPOT peptide array binding signal intensity (ScMyo3): ≤ 0 | SPOT peptide array binding signal intensity (ScMyo5): ≤ 0 | SPOT peptide array binding signal intensity (ScNbp2): ≤ 0 | SPOT peptide array binding signal intensity (ScPex13): 680 | SPOT peptide array binding signal intensity (ScRvs167): 58.3 | SPOT peptide array binding signal intensity (ScSho1): 152 | SPOT peptide array binding signal intensity (ScSla1-D1-D2): ≤ 0 | SPOT peptide array binding signal intensity (ScSla1-D3): ≤ 0 | SPOT peptide array binding signal intensity (SpAbp1-D1): 23.5 | SPOT peptide array binding signal intensity (SpBbc1): 0.5 | SPOT peptide array binding signal intensity (SpBzz1-D1): 336 | SPOT peptide array binding signal intensity (SpBzz1-D2): ≤ 0 | SPOT peptide array binding signal intensity (SpCyk3): 1.5 | SPOT peptide array binding signal intensity (SpHof1): ≤ 0 | SPOT peptide array binding signal intensity (SpHof1-2): 12.2 | SPOT peptide array binding signal intensity (SpHof1-3): 16 | SPOT peptide array binding signal intensity (SpHse1): 28.2 | SPOT peptide array binding signal intensity (SpLsb1): 585 | SPOT peptide array binding signal intensity (SpLsb4): 1340 | SPOT peptide array binding signal intensity (SpMyo1): ≤ 0 | SPOT peptide array binding signal intensity (SpNbp2): ≤ 0 | SPOT peptide array binding signal intensity (SpPex13): ≤ 0 | SPOT peptide array binding signal intensity (SpRvs167): 462 | SPOT peptide array binding signal intensity (SpSla1-D1-D2): ≤ 0 | SPOT peptide array binding signal intensity (SpSla1-D3): ≤ 0

DRIRMFIRFPKFLLE
SPOT peptide array binding signal intensity (AgAbp1): 9.5 | SPOT peptide array binding signal intensity (AgBbc1): 5 | SPOT peptide array binding signal intensity (AgBem1-D1): 153 | SPOT peptide array binding signal intensity (AgBzz1-D1): 12 | SPOT peptide array binding signal intensity (AgBzz1-D2): 20 | SPOT peptide array binding signal intensity (AgCyk3): 5.5 | SPOT peptide array binding signal intensity (AgFus1): 524 | SPOT peptide array binding signal intensity (AgHof1): 27.5 | SPOT peptide array binding signal intensity (AgHse1): 1880 | SPOT peptide array binding signal intensity (AgLsb1): 1 | SPOT peptide array binding signal intensity (AgLsb4): 105 | SPOT peptide array binding signal intensity (AgMyo5): 0.5 | SPOT peptide array binding signal intensity (AgNbp2): 278 | SPOT peptide array binding signal intensity (AgRvs167): 4.33 | SPOT peptide array binding signal intensity (AgSho1): 132 | SPOT peptide array binding signal intensity (AgSla1-D1-D2): 236 | SPOT peptide array binding signal intensity (AgSla1-D3): 5.5 | SPOT peptide array binding signal intensity (CaAbp1-D1): 470 | SPOT peptide array binding signal intensity (CaAbp1-D2): 318 | SPOT peptide array binding signal intensity (CaBbc1): 22.2 | SPOT peptide array binding signal intensity (CaBem1-D1): 27 | SPOT peptide array binding signal intensity (CaBzz1-D1): 4 | SPOT peptide array binding signal intensity (CaBzz1-D2): 6.75 | SPOT peptide array binding signal intensity (CaCyk3): 30.5 | SPOT peptide array binding signal intensity (CaFus1): 1830 | SPOT peptide array binding signal intensity (CaHof1): 0.5 | SPOT peptide array binding signal intensity (CaHse1): 191 | SPOT peptide array binding signal intensity (CaLsb1): 0.5 | SPOT peptide array binding signal intensity (CaLsb4): 108 | SPOT peptide array binding signal intensity (CaMyo5): 42.5

KKIRLIFTYPSTVGR
SPOT peptide array binding signal intensity (SpBzz1-D2): 0.5 | SPOT peptide array binding signal intensity (SpCyk3): 92 | SPOT peptide array binding signal intensity (SpHof1): 315 | SPOT peptide array binding signal intensity (SpHof1-2): 91 | SPOT peptide array binding signal intensity (SpHof1-3): 872 | SPOT peptide array binding signal intensity (SpHse1): 910 | SPOT peptide array binding signal intensity (SpLsb1): 2 | SPOT peptide array binding signal intensity (SpLsb4): 210 | SPOT peptide array binding signal intensity (SpMyo1): 14 | SPOT peptide array binding signal intensity (SpNbp2): 1780 | SPOT peptide array binding signal intensity (SpPex13): 24 | SPOT peptide array binding signal intensity (SpRvs167): 21 | SPOT peptide array binding signal intensity (SpSla1-D1-D2): 5 | SPOT peptide array binding signal intensity (SpSla1-D3): 49
